{"source": "PubChem BioAssay AID493191", "about": "(Broad Institute, 2011)", "note": "Hit rate of the full screen: of about 1,300 compounds, about 330 (25%) were called active. No rule for the calls is given here. These entries were drawn from the full list. Entries with a potency or affinity are not part of this list.", "data": [{"experiment": "growth inhibition of MALME3 cells – cell-based, CellTiter-Glo, cherry-picked, orthogonal assay for MITF inhibitor project, dose response (AID 493191)", "details": "MALME3 melanoma viability, CellTiter-Glo luminescence, 24 h; series mostly up to 35 µM", "values": [{"smiles": "CCOc1ccc2cc(C#N)c(SCC(=O)OC)nc2c1", "outcome": "inactive"}, {"smiles": "Cc1cc(C)cc(NS(=O)(=O)c2ccc3c(c2)c(=O)n(C)c(=O)n3C)c1", "outcome": "inactive"}, {"smiles": "N#Cc1cnn2cc(CCN3CCOCC3)c(-c3ccc(F)cc3)nc12", "outcome": "inactive"}, {"smiles": "Cc1cc(Cl)ccc1OCCCC(=O)N1CCOCC1", "outcome": "inactive"}, {"smiles": "O=C(CCCc1ccccc1)N1CCN(C2CCCCC2)CC1", "outcome": "inactive"}, {"smiles": "O=C(Cn1nnc(-c2ccccc2Cl)n1)N1CCCCC1", "outcome": "inactive"}, {"smiles": "Cc1ccc(C(=O)c2cccc(N)c2)cc1C", "outcome": "inactive"}, {"smiles": "CC(C)(C)c1ccc(C(=O)N2CCCCCC2=O)cc1", "outcome": "inactive"}, {"smiles": "O=C(CSCc1c(F)cccc1F)Nc1ccccc1", "outcome": "inactive"}, {"smiles": "CC(C)(C)OC(=O)N1CCN(C(=O)c2nc[nH]c2C(=O)N2CCN(c3ccccc3)CC2)CC1", "outcome": "inactive"}, {"smiles": "Cc1ccsc1C(=O)OCC(=O)Nc1sccc1C(N)=O", "outcome": "inactive"}, {"smiles": "CCCCC(=O)N/C(N)=N/c1nc2ccccc2o1", "outcome": "inactive"}, {"smiles": "Cc1c(Cl)c([N+](=O)[O-])nn1Cc1ccc(C(=O)N/N=C\\c2cc(Cl)ccc2O)o1", "outcome": "inactive"}, {"smiles": "O=C(N/N=C/c1ccccn1)c1cc([N+](=O)[O-])cc([N+](=O)[O-])c1", "outcome": "inactive"}, {"smiles": "O=C(c1ccc([N+](=O)[O-])s1)N1CCN(c2ccccn2)CC1", "outcome": "inactive"}, {"smiles": "O=C(O)c1cc2ccccc2c(N=Nc2cccnc2)c1O", "outcome": "inactive"}, {"smiles": "CN(C)S(=O)(=O)c1cccc(NC(=O)CSc2nc3c(cc2C#N)C(=O)CC(C)(C)C3)c1", "outcome": "inactive"}, {"smiles": "O=C(c1nnsc1S(=O)(=O)c1ccc(Cl)cc1)N1CCOCC1", "outcome": "inactive"}, {"smiles": "Nc1ccc(-c2nc3ccc(C(=O)O)cc3s2)cc1", "outcome": "inactive"}, {"smiles": "OCC1CCCC(n2cnc3c(=S)nc[nH]c32)O1", "note": "(stereo not drawn)", "outcome": "inactive"}, {"smiles": "CCN1CCCC1CNC(=O)c1ccc2c(c1)NC(=O)/C(=C\\c1ccc(OC)c(OC)c1)S2", "note": "(stereo not drawn)", "outcome": "inactive"}, {"smiles": "COc1cccc(/C=C2/Sc3ccc(C(=O)NCCN4CCCC4)cc3NC2=O)c1", "outcome": "inactive"}, {"smiles": "CCCC1=Nc2cc(C(=O)NCCN3CCCC3)ccc2Sc2ccccc21", "outcome": "inactive"}, {"smiles": "Cc1cccc(/C=C2/Sc3ccc(C(=O)NCCN4CCCC4)cc3NC2=O)c1", "outcome": "inactive"}, {"smiles": "CCN1CCN(CCCNC(=O)c2ccc3c(Cl)c4c(nc3c2)CCCC4)CC1", "outcome": "inactive"}, {"smiles": "CCNc1nc(N)c(C(=O)c2ccc(Cl)s2)s1", "outcome": "inactive"}, {"smiles": "CSc1nc(N)n2nc(-c3ccc(Cl)cc3)cc2n1", "outcome": "inactive"}, {"smiles": "CC(C)CC(=O)/C=C/n1c(=S)oc2ccccc21", "outcome": "inactive"}, {"smiles": "O=C(CC(=O)c1ccccc1)Nc1ccccn1", "outcome": "inactive"}, {"smiles": "CN(c1cccc(NC(=O)COc2ccc(Cl)cc2Cl)c1)S(C)(=O)=O", "outcome": "inactive"}, {"smiles": "CC(=O)Nc1ccc(S(=O)(=O)N2CCn3cccc3C2C)cc1", "note": "(stereo not drawn)", "outcome": "inactive"}, {"smiles": "CC(=O)Nc1cccc2c1Cc1ccccc1-2", "outcome": "inactive"}, {"smiles": "c1ccc(-c2cn3nc4c(nc3n2)CCCC4)cc1", "outcome": "inactive"}, {"smiles": "O=S1(=O)CCC(NC(=S)SCc2ccccc2Br)C1", "note": "(stereo not drawn)", "outcome": "inactive"}, {"smiles": "COc1cccc(-c2nnc3sc(-c4cccs4)nn23)c1", "outcome": "inactive"}, {"smiles": "COCC(C)Nc1ncnc2c1cnn2-c1ccc(Cl)cc1", "note": "(stereo not drawn)", "outcome": "inactive"}, {"smiles": "Nc1ccccc1SC1CC(=O)N(c2ccc3c(c2)OCCO3)C1=O", "note": "(stereo not drawn)", "outcome": "inactive"}, {"smiles": "Cc1ccc2nc(NC(=O)c3ccc(Br)o3)sc2c1", "outcome": "inactive"}, {"smiles": "COC(=O)CSC1=C(C#N)C(=O)NC(c2ccccc2)S1", "note": "(stereo not drawn)", "outcome": "inactive"}, {"smiles": "Cc1ccc(OCCNCc2ccccc2)c(C)c1", "outcome": "inactive"}, {"smiles": "CC(C)(C)c1ccc(OCCn2ccccc2=O)cc1", "outcome": "inactive"}, {"smiles": "NC(=O)c1cc([N+](=O)[O-])ccc1NCc1ccc(N)cc1", "outcome": "inactive"}, {"smiles": "Cc1ccc2nc3cc([N+](=O)[O-])cc([N+](=O)[O-])c3cc2c1", "outcome": "inactive"}, {"smiles": "CC(=O)N/C(N)=N/c1nc2cc(C)ccc2o1", "outcome": "inactive"}, {"smiles": "Cc1ccc(NC(=O)c2cnc3ccccc3n2)cc1C", "outcome": "inactive"}, {"smiles": "CCn1nccc1C(=O)Nc1ccc(C)c(C)c1", "outcome": "inactive"}, {"smiles": "CC(C)=CCc1c(O)ccc2c1OC(c1ccc(O)c(O)c1)CC2=O", "note": "(stereo not drawn)", "outcome": "inactive"}, {"smiles": "Cc1c(OCC(=O)NC2CC(C)(C)NC(C)(C)C2)ccc2c1oc(=O)c1ccccc12", "outcome": "inactive"}, {"smiles": "COc1cc(SC)ccc1C(=O)NCCOc1ccccc1Cl", "outcome": "inactive"}, {"smiles": "CC1CCN(CC2C(=O)O[C@@H]3C[C@@]4(C)CCC[C@H](C)C4=C[C@H]23)CC(C)(C)C1", "note": "(stereo partly drawn)", "outcome": "inactive"}, {"smiles": "CCOc1ccccc1NC(=O)C(=O)N/N=C/c1cc(Br)ccc1O", "outcome": "inactive"}, {"smiles": "COc1ccc(C(=O)N/N=C/c2cc(Br)ccc2O)cc1OC", "outcome": "inactive"}, {"smiles": "COc1ccc(CCn2c(=S)[nH]c3cc(C(=O)NCc4ccco4)ccc3c2=O)cc1OC", "outcome": "inactive"}]}]}
